In the library only some 2.8% were active in any assay of this set; here they are far more common.
POLH inh: blocks human DNA polymerase eta activity. Q9Y253. recombinant Pol eta, fluorescent DNA replication assay. Potency, µM (series often up to 114 µM), inactives show at the highest dose activity change, negative = inhibition, usual class: inhibitors. 1.2% of 390,000 active. AID 588591; also: potency is read from the fitted curve at half-maximal effect; % is scaled to controls: 0 for no effect and ±100 for the full control effect
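Fluorescent replication assay: 50 nM final substrate added after a 15 min room-temperature compound preincubation with 10 nM enzyme. Signal taken at 0 min and again at 10 min.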
POLK inh: inhibitors of human DNA polymerase kappa; Q9UBT6; 0.53% of 400,000 active; Potency, µM (highest dose often 107 µM), without a hit: at the highest dose activity, negative = inhibition, usual class: inhibitors; purified Pol kappa, fluorescent DNA synthesis assay, 10 min; also: potency is read from the fitted curve at half-maximal effect; % is scaled to controls: 0 for no effect and ±100 for the full control effect
Target sequence (Q9UBT6 whole entry, looked up): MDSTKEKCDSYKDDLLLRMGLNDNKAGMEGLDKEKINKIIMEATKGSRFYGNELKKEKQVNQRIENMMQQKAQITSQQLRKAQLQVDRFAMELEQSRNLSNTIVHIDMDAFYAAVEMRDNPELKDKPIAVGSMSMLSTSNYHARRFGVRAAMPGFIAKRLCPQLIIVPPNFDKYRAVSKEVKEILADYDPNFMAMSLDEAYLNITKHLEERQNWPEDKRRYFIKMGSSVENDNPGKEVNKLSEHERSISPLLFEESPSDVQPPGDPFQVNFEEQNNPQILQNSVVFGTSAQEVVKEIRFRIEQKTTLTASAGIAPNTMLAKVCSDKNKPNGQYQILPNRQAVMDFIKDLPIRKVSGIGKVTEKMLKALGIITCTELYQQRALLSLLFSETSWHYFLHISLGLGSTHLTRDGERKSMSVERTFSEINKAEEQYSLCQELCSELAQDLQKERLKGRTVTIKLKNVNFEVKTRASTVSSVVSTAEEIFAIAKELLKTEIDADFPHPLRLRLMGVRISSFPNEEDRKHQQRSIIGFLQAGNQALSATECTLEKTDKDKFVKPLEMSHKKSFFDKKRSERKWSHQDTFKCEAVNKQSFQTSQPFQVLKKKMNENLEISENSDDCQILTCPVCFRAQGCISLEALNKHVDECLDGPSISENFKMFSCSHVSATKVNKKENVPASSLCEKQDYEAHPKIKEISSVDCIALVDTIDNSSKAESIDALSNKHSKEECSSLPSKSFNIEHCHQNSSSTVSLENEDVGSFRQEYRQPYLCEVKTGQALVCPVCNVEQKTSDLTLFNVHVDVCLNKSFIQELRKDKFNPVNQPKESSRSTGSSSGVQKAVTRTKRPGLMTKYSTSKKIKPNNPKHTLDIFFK
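Activity was followed as the change in fluorescence between reads at 0 and 10 min after starting the reaction with 50 nM substrate. Beforehand, 10 nM polymerase had been preincubated with compound for 15 min at room temperature.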
Pol beta inh: inhibitors of human DNA polymerase beta; P06746; Pol beta primer extension/strand displacement, fluorescence kinetic; Potency, µM (titrated, usually from 114 µM), for inactives: at the top dose activity change, negative = inhibition, most hits filed as inhibitors; 1.3% of 340,000 active; also: potency is read from the fitted curve at half-maximal effect; % is scaled to controls: 0 for no effect and ±100 for the full control effect
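Curves were derived by four-parameter Hill fits of normalized qHTS data. The kinetic fluorescent primer-extension read was taken at 0 and 10 min after 50 nM substrate, following a 15 min room-temperature preincubation of 10 nM enzyme with compounds.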
WRN inhibitor: inhibitors of human WRN helicase; 0.46% of 360,000 active; Potency, µM (series often up to 114 µM), inactives show at the highest dose activity change, negative = inhibition, most hits filed as inhibitors; WRN helicase unwinding, fluorescent forked duplex, kinetic; also: potency is read from the fitted curve at half-maximal effect; % is scaled to controls: 0 for no effect and ±100 for the full control effect; nearly all actives have a fitted effect of over 55% in size
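Kinetic red-fluorescence monitoring (525/598 nm) tracks WRN helicase activity after 100 nM fluorophore-quencher forked duplex and 2 mM ATP are added to 20 nM enzyme pretreated 15 min at room temperature with compound.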
Pol iota inh: blocks human DNA polymerase iota activity; 1% of 390,000 active; Pol iota fluorescent replication assay, 10 min; Potency, µM (titrated, usually from 115 µM), without a hit: at the top dose activity, negative = inhibition, most hits filed as inhibitors; Q9UNA4; AID 588590; also: potency is read from the fitted curve at half-maximal effect
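Pol iota at 10 nM preincubated 15 min with compounds at room temperature; reaction started with fluorescent substrate, 50 nM final. Fluorescence read kinetically at 0 and 10 min; buffer-only wells as negative control.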
PI5P4Ka inh: blocks human PI5P4K alpha kinase activity | P48426 | max response, % | AID 652105 | PI5P4Kalpha enzyme, ADP-Glo luminescence, 60 min; active compounds read low | 1.2% of 330,000 active; active = max response of -50% or lower; inconclusive = between -30% and -50%; inactive = -30% or higher; also: value at the top dose of about 77 µM; % is scaled to controls: 0 for no effect and ±100 for the full control effect
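ADP-Glo luminescence end-point read after a 60 min room-temperature kinase reaction of PI5P4Kalpha plus substrate, initiated with ATP at 5 microM final. Buffer: 0.038 M HEPES pH 7.4, EGTA, 0.1% CHAPS, 5% DMSO.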
* hit, by the source's call; ? = inconclusive; · = no result given; ! = not active in a repeat; [ ] = remark or other dose. Unless noted, calls follow the shape of the dose curve; as a rule, active = well fitted curve in the direction sought with a large enough effect; inconclusive = small, poorly fitted or top-dose-only effect, or another doubt; inactive = no such curve, though single readings can be large; an effect the other way counts as inactive or inconclusive.

SMILES | POLH inh | POLK inh | Pol beta inh | WRN inhibitor | Pol iota inh | PI5P4Ka inh
O=C(N/N=C/c1ccc([N+](=O)[O-])o1)c1sc2ccccc2c1Cl | ? | 50µM* | ? | -20% | 20µM* | -62*
O=C(CSc1cc(Cl)ccc1Cl)NC1CCCC1 | -9% | -2% | 3% | 3% | -16% | 3
COc1ccc(S(=O)(=O)N/N=C(/C)c2ccncc2)c(OC)c1 | 3% | -11% | 34% | 3% | 32% | -1
O=C1N=C(N2CCCC2)S/C1=C\c1ccccc1 | -5% | 1% | 8% | -10% | -6% | -4
Cc1ccccc1-c1cccc([C@@H]2C[C@H]3[C@H](CON3C)CN2S(=O)(=O)c2ccccc2C)c1 | -21% | -2% | · | -6% | 7% | 16
COc1ccc(CCNC(=O)c2nnn(CC(=O)Nc3ccccc3)c2N)cc1OC | 5% | -12% | ? | ? | ? | 2
Clc1ccc(CNCc2cccs2)cc1Cl | -17% | 0% | -2% | -11% | -5% | -4
NC(=O)CC[C@@H]1NC(=O)[C@H](CO)NC(=O)c2cc([N+](=O)[O-])cc(I)c2NCCC[C@@H](C(N)=O)NC(=O)[C@H](Cc2ccc(O)cc2)NC1=O | 89µM* | -12% | 0% | -19% | ? | -14
CCc1sc(C(=O)Nc2cccc(C(C)=O)c2)cc1C | -9% | -10% | -4% | -9% | 14% | 0
O=c1c2ccccc2sn1-c1ccccc1 | -9% | -13% | 1% | 50µM* | ? | -96*
Cc1ccc(-c2csc3nc(SCC(=O)Nc4ccc(Cl)c(C(=O)O)c4)[nH]c(=O)c23)cc1 | 40µM* | -40% | ? | ? | ? | -78*
Cc1ccc(C)c(N2N=C(C(=O)NCCN3C(=O)S/C(=C\c4cccnc4)C3=O)CCC2=O)c1 | ? | -24% | · | -1%[11.6 µM] | 50µM* | -27
COC(=O)CCC(=O)OC1(C)C(=O)C=C2C=C(C3CC3)N(CCCOC(C)C)C=C2C1=O (stereo unspecified) | 89µM* | -33% | 22% | -3%[57.1 µM] | ? | -3
COc1ccc(C(C(=O)NC(C)(C)C)n2c(=O)c(-c3ccco3)nc3ccccc32)cc1 (stereo unspecified) | · | · | · | -8% | · | -25
CC(=O)Nc1ccc(OCC(O)CN2CCN(c3ccc(C)c(Cl)c3)CC2)cc1 (stereo unspecified) | -10% | -5% | 6% | -1% | 89µM* | ·
O=C(Nc1cc(S(=O)(=O)N2CCOCC2)ccc1Cl)c1cc2ccccc2o1 | -10% | -14% | · | -10% | 43% | 2
Oc1c(Br)cc(Br)cc1C=Nc1ccc2[nH]ncc2c1 | -7% | -41% | -8% | -35% | 11% | -51*
COc1cccc(NC(=O)c2nnn(CC(=O)Nc3cc(C)cc(C)c3)c2N)c1 | -6% | -28% | 89µM* | -13% | ? | -16
CCCCNS(=O)(=O)c1ccc2nc(SCC(=O)Nc3ccccc3)[nH]c2c1 | -14% | -8% | 6% | -22% | 1% | 8
O=C1N/C(=C\c2ccc(O)cc2)C(=O)c2ccccc21 | 25µM* | -17% | 2% | ? | 20µM* | ·
CCN(CC)c1ccccc1/C=C/[n+]1ccc(CCCCI)c2ccccc21 | · | 50µM* | · | · | ? | ·
O=C(O)c1ccc(-c2ccc(Cl)cc2Cl)o1 | 6% | -10% | 17% | 5% | 3% | ?
Cc1ccc(S(=O)(=O)N(C)CC(=O)N(C)CCOc2ccccc2)cc1 | -8% | · | · | 7% | · | 1
N#C/C(=C/c1cc(Cl)c(O)c(Cl)c1)C(=O)N1CCCCC1 | -5% | -10% | 8% | -11% | 78% | -94*
CCc1ccccc1NC(=O)CNC(=O)c1ccc(-n2cncn2)c([N+](=O)[O-])c1 | 2% | 0% | · | -3% | 19% | 8
SMILES | POLH inh | POLK inh | Pol beta inh | WRN inhibitor | Pol iota inh | PI5P4Ka inh
Cc1cccc(NC(=O)c2oc3c(c2C)-c2[nH]ncc2CC3)c1C | 1% | -15% | -15% | · | -2% | ·
CN(C)S(=O)(=O)c1ccc(C(=O)OCC(=O)NCc2ccco2)cc1 | -1% | -10% | 89µM* | 5%[57.1 µM] | 40% | -11
O=c1[nH]c(=O)c2[nH]c(=O)n(-c3ccccc3)c2[nH]1 | -3% | -23% | · | -14% | -9% | -57*
COc1ccc(NC(=S)NC(=O)/C=C/c2ccco2)c(OC)c1 | -5% | -17% | 13% | -7% | -14% | -3
O=C(NC1CCCCC1)c1c[nH]c2ccc(S(=O)(=O)Nc3ccccc3F)cc2c1=O | ? | -14% | 25µM* | · | ? | ·
CCOCCCNc1nc(=S)[nH]c2cc(OC)c(OC)cc12 | 1% | -5% | 0% | -22%[57.1 µM] | 8% | 2
Oc1cc(O)c2c(c1)O[C@H](c1ccc(O)c(O)c1)[C@H](O)C2 | -6% | 89µM*! | 3% | -6% | 89µM* | -2
O=S(=O)(c1cccc(C(F)(F)F)c1)N1CCN(c2nc(-c3cccs3)nc3cc(Cl)ccc23)CC1 | · | -4% | · | · | 6% | ·
Cc1ccc(/C=C2\SC(=S)N(C3CCS(=O)(=O)C3)C2=O)cc1 (stereo unspecified) | 7% | -11% | 31% | 2% | 45% | 1
CCOC(=O)c1c(N)n(-c2cccc(OC)c2)c2nc3ccccc3nc12 | -3% | -18%[60.1 µM] | 2% | · | ? | ·
O=C(NCCc1ccc(F)cc1)c1ccc(Cl)c(S(=O)(=O)N2CCOCC2)c1 | 45µM* | -29% | · | 3%[11.6 µM] | ? | ?
CCN1CCN(Cc2ccc(NC(=O)c3ccc(C)c(NC(=O)c4ccno4)c3)cc2C(F)(F)F)CC1 | 2% | 22% | -10% | -2% | 13% | -17
CN(C)c1ccc(/C=C/c2cc[n+](C)cc2)cc1 | -23% | -20% | -1% | 79µM* | 3% | -12
CCOc1ccccc1Nc1nnc(-c2cc3cc(OC)ccc3oc2=O)s1 | 56µM* | 4%[60.1 µM] | ? | · | ? | ·
CCN(CC)CCN(C(=O)c1ccco1)c1nc2cc(C)cc(C)c2s1 | -4% | -21% | 56µM* | · | -24% | ·
CC1Cc2ccccc2N1C(=O)c1ccc(F)c(S(=O)(=O)N2CCOCC2)c1 (stereo unspecified) | -11% | 4% | · | -8% | 63% | 0
O=C(O)c1cccnc1SCC(=O)N1CCCc2ccccc21 | 20µM* | -38% | ? | -6%[11.6 µM] | ? | -7
COC(=O)[C@@]1(Cc2ccc(F)cc2)[C@H]2c3cc(C(=O)N4CCCC4)n(CCCNc4ncc(C(F)(F)F)cc4Cl)c3C[C@H]2CN1C(=O)c1ccccc1 | -24% | -7% | -3% | -12% | 15% | 3
COc1ccc(-n2c(-c3ccc(Cl)cc3)c[nH]c2=S)cc1 | -19% | -11%[60.1 µM] | 29% | -1% | -2% | -15
CCN(CC)C(=O)CC(c1cc(OC)c(OC)c(OC)c1)c1c(OC)cc(OC)c2ccc(=O)oc12 (stereo unspecified) | -2% | -10% | 5% | -6% | -24% | 1
COc1ccc(-c2coc3c(C)c4oc(=O)c(CCC(=O)O)c(C)c4cc23)cc1 | 50µM* | -41% | ? | ? | ? | ?

From PubChem
